# The sample as a whole holds a higher share of the strongest signals than the screen did.
# B1: Di AAL2 (Agrocybe aegerita) (protein)
# chain: MTSNVITQDLPIPVASRGFADIVGFGLDGVVIGRNAVNLQPFLAVKNFAQNAGGWLTTKHVRLIADTTGTGKGDIVGFGNAGVYVSVNNGKNTFADPPKMVIANFGYDAGGWRVEKHLRYLADIRKIGRADIIGFGEKGVLVSRNNGGLNFGPATLVLKDFGYDAGGWRLDRHLRFLADVTGNGHLDIVGFGDKHVFISRNNGDGTFAPAKSVIDNFCIDAGGWKIGDHPRFVADLTGDGTADIIGCGKAGCWVALNNGGGVFGQVKLVINDFGTDKGWQAAKHPRFIADLTGNGRGDVVGFGNAGVYVALNNGDGTFQSAKLVLKDFGVQQGWTVSKHRRFVVDLTGDGCADIIGFGEKETLVSYNDGKGNFGPVKALTNDFSFSGGKWAPETTVCWMANLDSSRHPAPAPMTSNVITQDLPIPVASRGFADIVGFGLDGVVIGRNAVNLQPFLAVKNFAQNAGGWLTTKHVRLIADTTGTGKGDIVGFGNAGVYVSVNNGKNTFADPPKMVIANFGYDAGGWRVEKHLRYLADIRKIGRADIIGFGEKGVLVSRNNGGLNFGPATLVLKDFGYDAGGWRLDRHLRFLADVTGNGHLDIVGFGDKHVFISRNNGDGTFAPAKSVIDNFCIDAGGWKIGDHPRFVADLTGDGTADIIGCGKAGCWVALNNGGGVFGQVKLVINDFGTDKGWQAAKHPRFIADLTGNGRGDVVGFGNAGVYVALNNGDGTFQSAKLVLKDFGVQQGWTVSKHRRFVVDLTGDGCADIIGFGEKETLVSYNDGKGNFGPVKALTNDFSFSGGKWAPETTVCWMANLDSSRH
# Legend:
# Assay in all cases: glycan array binding signal (z-score within array); higher = stronger binding
# Settings in all cases: glycan notation: IUPAC condensed, linker removed
# [1] = molecular target: Fuc(a1-2)Gal(b1-3)GalNAc(a1-3)[Fuc(a1-2)]Gal(b1-4)GlcNAc
# How it was run: (§1)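 Glycan array binding is given as a within-array Z-score, which can be read as non-binding when negative. The arrays, 3228 of them, came from the Consortium for Functional Glycomics database and were retained only where the protein sequence was available. Z-scores were averaged across arrays of the same protein sequence at different concentrations or buffers and across linkers.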
# [2] = molecular target: Fuc(a1-2)Gal(b1-3)GlcNAc(b1-3)[Neu5Ac(a2-6)Gal(b1-4)GlcNAc(b1-6)]Gal(b1-4)Glc
# How it was run: as §1
# [3] = molecular target: Fuc(a1-2)[Gal(a1-3)]Gal(b1-3)GlcNAc
# How it was run: as §1
# [4] = molecular target: Fuc(a1-2)[Gal(a1-3)]Gal(b1-3)GlcNAc(b1-3)GalNAc
# How it was run: as §1
# [5] = molecular target: Fuc(a1-2)[Gal(a1-3)]Gal(b1-4)GlcNAc(b1-3)[Fuc(a1-2)[Gal(a1-3)]Gal(b1-4)GlcNAc(b1-6)]GalNAc
# How it was run: as §1
# [6] = molecular target: Fuc(a1-2)[GalNAc(a1-3)]Gal(b1-3)GlcNAc
# How it was run: as §1
# [7] = molecular target: Fuc(a1-2)[GalNAc(b1-3)]Gal
# How it was run: as §1
# [8] = molecular target: Fuc(a1-3)[Gal(b1-4)]Glc6S
# How it was run: as §1
# [9] = molecular target: Gal(a1-3)Gal
# How it was run: as §1
# [10] = molecular target: Gal(a1-4)Gal(b1-4)GlcNAc(b1-2)Man(a1-3)[Gal(a1-4)Gal(b1-4)GlcNAc(b1-2)Man(a1-6)]Man(b1-4)GlcNAc(b1-4)GlcNAc
# How it was run: as §1
# [11] = molecular target: Gal(b1-2)Gal
# How it was run: as §1
# [12] = molecular target: Gal(b1-3)GalNAc(b1-3)Gal(a1-4)Gal(b1-4)Glc
# How it was run: as §1
# [13] = molecular target: Gal(b1-3)GalNAc(b1-4)[Neu5Ac(a2-3)]Gal(b1-4)Glc
# How it was run: as §1
# [14] = molecular target: Gal(b1-3)GlcNAc(b1-6)Gal(b1-4)GlcNAc
# How it was run: as §1
# [15] = molecular target: Gal(b1-3)[Fuc(a1-4)]GlcNAc(b1-3)Gal(b1-4)[Fuc(a1-3)]GlcNAc
# How it was run: as §1
# [16] = molecular target: Gal(b1-4)GlcNAc(b1-2)Man(a1-3)[Gal(b1-4)GlcNAc(b1-2)Man(a1-6)]Man(b1-4)GlcNAc(b1-4)[Fuc(a1-6)]GlcNAc
# How it was run: as §1
# [17] = molecular target: Gal(b1-4)GlcNAc(b1-2)[Gal(b1-4)GlcNAc(b1-4)]Man(a1-3)[GlcNAc(b1-4)][Gal(b1-4)GlcNAc(b1-2)Man(a1-6)]Man(b1-4)GlcNAc(b1-4)GlcNAc
# How it was run: as §1
# [18] = molecular target: Gal(b1-4)GlcNAc(b1-3)Gal(b1-4)GlcNAc(b1-3)Gal(b1-4)GlcNAc(b1-2)Man(a1-3)[Gal(b1-4)GlcNAc(b1-3)Gal(b1-4)GlcNAc(b1-3)Gal(b1-4)GlcNAc(b1-2)Man(a1-6)]Man(b1-4)GlcNAc(b1-4)[Fuc(a1-6)]GlcNAc
# How it was run: as §1
# [19] = molecular target: Gal(b1-4)GlcNAc(b1-6)[Gal(b1-4)GlcNAc(b1-3)]GalNAc
# How it was run: as §1
# [20] = molecular target: Gal3S(b1-3)GalNAc
# How it was run: as §1
# [21] = molecular target: Gal4S6S(b1-4)GlcNAc
# How it was run: as §1
# [22] = molecular target: GlcNAc(a1-4)Gal(b1-4)GlcNAc(b1-3)Gal(b1-4)GlcNAc
# How it was run: as §1
binder,measurement,setting,value
B1,glycan array binding signal (z-score),[1],-0.31
same,glycan array binding signal (z-score),[2],-0.337
same,glycan array binding signal (z-score),[3],-0.338
same,glycan array binding signal (z-score),[4],-0.312
same,glycan array binding signal (z-score),[5],-0.292
same,glycan array binding signal (z-score),[6],-0.172
same,glycan array binding signal (z-score),[7],-0.337
same,glycan array binding signal (z-score),[8],-0.322
same,glycan array binding signal (z-score),[9],-0.332
same,glycan array binding signal (z-score),[10],5.32
same,glycan array binding signal (z-score),[11],-0.333
same,glycan array binding signal (z-score),[12],-0.331
same,glycan array binding signal (z-score),[13],-0.314
same,glycan array binding signal (z-score),[14],-0.333
same,glycan array binding signal (z-score),[15],-0.331
same,glycan array binding signal (z-score),[16],-0.343
same,glycan array binding signal (z-score),[17],-0.313
same,glycan array binding signal (z-score),[18],-0.209
same,glycan array binding signal (z-score),[19],-0.313
same,glycan array binding signal (z-score),[20],-0.334
same,glycan array binding signal (z-score),[21],-0.338
same,glycan array binding signal (z-score),[22],2.68

# — the supplement of paper PMC8728848
